# This is one part of a sample in which the strongest signals are shown more often than they occur.
# Experiments:
# Assay in all cases: glycan array binding signal (z-score within array); higher = stronger binding
# Conditions in all cases: glycan notation: IUPAC condensed, linker removed; mutation: D21K
# [1] = biological target: Fuc(a1-2)Gal(b1-3)GalNAc(a1-3)[Fuc(a1-2)]Gal(b1-4)GlcNAc
# Method in brief: (§1)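 Columns mapping to the same glycan were averaged after glycan names were converted to IUPAC-condensed notation. The data come from 3228 arrays in the Consortium for Functional Glycomics database, limited to those with an available protein sequence. Binding is reported as a within-array Z-score averaged across arrays of one protein sequence and across linkers.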
# [2] = biological target: Fuc(a1-2)Gal(b1-4)[Fuc(a1-3)]GlcNAc
# Method in brief: as §1
# [3] = biological target: Fuc(a1-2)[Gal(a1-3)]Gal(b1-4)GlcNAc
# Method in brief: as §1
# [4] = biological target: Fuc(a1-2)[Gal(a1-3)]Gal(b1-4)GlcNAc(b1-3)GalNAc
# Method in brief: as §1
# [5] = biological target: Fuc(a1-2)[Gal(a1-3)]Gal(b1-4)GlcNAc(b1-3)[Fuc(a1-2)[Gal(a1-3)]Gal(b1-4)GlcNAc(b1-6)]GalNAc
# Method in brief: as §1
# [6] = biological target: Fuc(a1-2)[Gal(a1-3)]Gal(b1-4)GlcNAc(b1-6)GalNAc
# Method in brief: as §1
# [7] = biological target: Fuc(a1-2)[Gal(a1-3)]Gal(b1-4)[Fuc(a1-3)]GlcNAc
# Method in brief: as §1
# [8] = biological target: Fuc(a1-2)[GalNAc(a1-3)]Gal(b1-4)GlcNAc(b1-2)Man(a1-3)[Fuc(a1-2)[GalNAc(a1-3)]Gal(b1-4)GlcNAc(b1-2)Man(a1-6)]Man(b1-4)GlcNAc(b1-4)GlcNAc
# Method in brief: as §1
# [9] = biological target: Fuc(a1-2)[GalNAc(a1-3)]Gal(b1-4)GlcNAc(b1-3)[Fuc(a1-2)[GalNAc(a1-3)]Gal(b1-4)GlcNAc(b1-6)]GalNAc
# Method in brief: as §1
# [10] = biological target: Gal(a1-3)Gal(b1-4)GlcNAc(b1-2)Man
# Method in brief: as §1
# Gal(a1-4)GlcNAc = biological target: Gal(a1-4)GlcNAc
# Method in brief: as §1
# Gal(a1-6)Glc = biological target: Gal(a1-6)Glc
# Method in brief: as §1
# [11] = biological target: Gal(b1-3)GalNAc(b1-3)Gal(a1-4)Gal(b1-4)Glc
# Method in brief: as §1
# [12] = biological target: Gal(b1-3)GalNAc(b1-4)[Neu5Ac(a2-3)]Gal(b1-4)Glc
# Method in brief: as §1
# [13] = biological target: Gal(b1-3)GlcNAc(b1-2)Man(a1-3)[GlcNAc(b1-4)][Gal(b1-3)GlcNAc(b1-2)Man(a1-6)]Man(b1-4)GlcNAc(b1-4)GlcNAc
# Method in brief: as §1
# [14] = biological target: Gal(b1-3)GlcNAc(b1-3)Gal(b1-4)Glc
# Method in brief: as §1
# [15] = biological target: Gal(b1-3)GlcNAc(b1-3)Gal(b1-4)GlcNAc(b1-3)Gal(b1-4)GlcNAc(b1-2)[Gal(b1-3)GlcNAc(b1-3)Gal(b1-4)GlcNAc(b1-3)Gal(b1-4)GlcNAc(b1-6)]Man(a1-6)[Gal(b1-3)GlcNAc(b1-3)Gal(b1-4)GlcNAc(b1-3)Gal(b1-4)GlcNAc(b1-2)Man(a1-3)]Man(b1-4)GlcNAc(b1-4)[Fuc(a1-6)]GlcNAc
# Method in brief: as §1
# Gal(b1-3)GlcNAc6S = biological target: Gal(b1-3)GlcNAc6S
# Method in brief: as §1
# [16] = biological target: Gal(b1-3)[Fuc(a1-4)]GlcNAc(b1-2)Man(a1-3)[Gal(b1-3)[Fuc(a1-4)]GlcNAc(b1-2)Man(a1-6)]Man(b1-4)GlcNAc(b1-4)[Fuc(a1-6)]GlcNAc
# Method in brief: as §1
# [17] = biological target: Gal(b1-3)[GlcNAc(b1-6)]GalNAc
# Method in brief: as §1
# [18] = biological target: Gal(b1-4)GlcNAc(b1-3)Gal(b1-4)GlcNAc(b1-2)Man(a1-3)[Gal(b1-4)GlcNAc(b1-3)Gal(b1-4)GlcNAc(b1-2)Man(a1-6)]Man(b1-4)GlcNAc(b1-4)[Fuc(a1-6)]GlcNAc
# Method in brief: as §1
# [19] = biological target: Gal(b1-4)GlcNAc(b1-3)Gal(b1-4)GlcNAc(b1-3)Gal(b1-4)GlcNAc(b1-3)Gal(b1-4)GlcNAc(b1-2)[Gal(b1-4)GlcNAc(b1-3)Gal(b1-4)GlcNAc(b1-3)Gal(b1-4)GlcNAc(b1-3)Gal(b1-4)GlcNAc(b1-6)]Man(a1-6)[Gal(b1-4)GlcNAc(b1-3)Gal(b1-4)GlcNAc(b1-3)Gal(b1-4)GlcNAc(b1-3)Gal(b1-4)GlcNAc(b1-2)Man(a1-3)]Man(b1-4)GlcNAc(b1-4)[Fuc(a1-6)]GlcNAc
# Method in brief: as §1
# [20] = biological target: Gal(b1-4)GlcNAc(b1-3)Gal(b1-4)GlcNAc(b1-3)GalNAc
# Method in brief: as §1
# [21] = biological target: Gal(b1-4)GlcNAc(b1-3)Gal(b1-4)GlcNAc(b1-6)[Gal(b1-3)]GalNAc
# Method in brief: as §1
# [22] = biological target: Gal(b1-4)GlcNAc(b1-3)Gal(b1-4)[Fuc(a1-3)]GlcNAc(b1-3)Gal(b1-4)[Fuc(a1-3)]GlcNAc
# Method in brief: as §1
# Gal3S6S(b1-4)GlcNAc = biological target: Gal3S6S(b1-4)GlcNAc
# Method in brief: as §1
# Gal6S(b1-3)GlcNAc6S = biological target: Gal6S(b1-3)GlcNAc6S
# Method in brief: as §1
# [23] = biological target: GalNAc(a1-3)GalNAc(b1-3)Gal(a1-4)Gal(b1-4)GlcNAc
# Method in brief: as §1
# [24] = biological target: GalNAc(b1-3)Gal(a1-4)Gal(b1-4)GlcNAc(b1-3)Gal(b1-4)Glc
# Method in brief: as §1
# GalNAc(b1-3)GlcNAc = biological target: GalNAc(b1-3)GlcNAc
# Method in brief: as §1
binder,measurement,setting,value
KILRGVCKKIMRTFLRRISKKILTGKK [C7A (Sus scrofa)],glycan array binding signal (z-score),[1],-0.784
same,glycan array binding signal (z-score),[2],-1.12
same,glycan array binding signal (z-score),[3],0.504
same,glycan array binding signal (z-score),[4],-1.37
same,glycan array binding signal (z-score),[5],-0.287
same,glycan array binding signal (z-score),[6],0.121
same,glycan array binding signal (z-score),[7],1.3
same,glycan array binding signal (z-score),[8],-0.971
same,glycan array binding signal (z-score),[9],0.698
same,glycan array binding signal (z-score),[10],-0.255
same,glycan array binding signal (z-score),Gal(a1-4)GlcNAc,-1.02
same,glycan array binding signal (z-score),Gal(a1-6)Glc,-1.76
same,glycan array binding signal (z-score),[11],2.25
same,glycan array binding signal (z-score),[12],0.649
same,glycan array binding signal (z-score),[13],0.213
same,glycan array binding signal (z-score),[14],-0.894
same,glycan array binding signal (z-score),[15],0.352
same,glycan array binding signal (z-score),Gal(b1-3)GlcNAc6S,1.73
same,glycan array binding signal (z-score),[16],-1.63
same,glycan array binding signal (z-score),[17],-0.867
same,glycan array binding signal (z-score),[18],3.05
same,glycan array binding signal (z-score),[19],-0.172
same,glycan array binding signal (z-score),[20],2.33
same,glycan array binding signal (z-score),[21],2.48
same,glycan array binding signal (z-score),[22],-0.696
same,glycan array binding signal (z-score),Gal3S6S(b1-4)GlcNAc,2.5
same,glycan array binding signal (z-score),Gal6S(b1-3)GlcNAc6S,2.66
same,glycan array binding signal (z-score),[23],0.64
same,glycan array binding signal (z-score),[24],1.58
same,glycan array binding signal (z-score),GalNAc(b1-3)GlcNAc,-0.947
